Reference: PubChem BioAssay
Values without a mark were called inactive. No rule for the calls is given here.

What follows are compounds tested against Pantothenate synthetase (Mycobacterium tuberculosis (strain ATCC 25618 / H37Rv)) (UniProt P9WIL5) (assay: Coupled enzyme confirmation of inhibitors against recombinant Mtb PanC (AID 375;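 also: 0% = full reaction with vehicle and 100% = no enzyme background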)). Details: coupled enzyme assay; at 10 µM, stronger effect = higher value.
Pantothenate synthetase (Mycobacterium tuberculosis (strain ATCC 25618 / H37Rv)), sequence (P9WIL5 whole entry, looked up): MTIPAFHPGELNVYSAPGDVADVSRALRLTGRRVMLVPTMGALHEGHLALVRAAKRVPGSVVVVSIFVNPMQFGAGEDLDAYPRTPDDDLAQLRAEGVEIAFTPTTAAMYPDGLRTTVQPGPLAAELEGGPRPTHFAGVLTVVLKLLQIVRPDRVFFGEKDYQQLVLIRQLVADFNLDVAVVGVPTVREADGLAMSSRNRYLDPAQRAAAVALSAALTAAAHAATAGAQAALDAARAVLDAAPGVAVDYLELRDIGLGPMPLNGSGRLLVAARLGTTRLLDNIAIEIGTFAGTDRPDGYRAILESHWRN
For CCOC(=O)C1=C(Cn2cnc3ccccc32)NC(=O)NC1c1cc(C)ccc1C (configuration not stated), the inhibition was 0%.
Compound COc1ccc(C(=O)Nc2nncs2)c(OC)c1 has an inhibition of 3%.
O=C(C1CCN(S(=O)(=O)N2CCC3(CC2)OCCO3)CC1)N1CCOCC1 was tested, and the inhibition was 0%.
Compound Cc1nc(/N=C(\N)Nc2ccccc2)nc2ccccc12 has an inhibition of 0%.
Work on COc1ccc(CCNC(=O)c2ccc(N3CCCC3=O)cc2)cc1OC yielded an inhibition of 0%.
COc1cccc(OCCSc2nnc3sc4ccccc4n23)c1 was tested, and the inhibition was 0%.
O=C(NC12CC3CC(CC(C3)C1)C2)N1CCN(C(=O)C2CCCO2)CC1 (configuration not stated) gave an inhibition of 7%.
Work on Cc1ccc(S(=O)(=O)C2(C(=O)Nc3nccs3)CC2)cc1 yielded an inhibition of 0%.
O=C1CCCc2c1cc(C(=O)NCCCN1CCOCC1)c(=O)n2-c1ccc(Cl)cc1 gave an inhibition of 0%.
With Cc1cc(NC(=O)Cc2cn3ccsc3n2)n(-c2ccccc2)n1 the inhibition was 1%.
CCn1c(SCC(=O)NCc2ccco2)nc2c(c1=O)SC(C)C2 (configuration not stated) showed an inhibition of 8%.
Compound O=C(Nc1nonc1NC(=O)C1CCCCC1)C1CCCCC1 has an inhibition of 0%.
O=C(c1cccnc1)N1CCN(C(=O)c2ccccc2F)CC1 was tested, and the inhibition was 4%.
In the case of COc1ccc(S(=O)(=O)NCCCN2CCOCC2)c2ccccc12, the inhibition is reported as 0%.
CCC(=O)c1ccc(OC(=O)c2ccc(Br)o2)cc1 showed an inhibition of 7%.
O=C(CSc1nc2cc(S(=O)(=O)N3CCOCC3)ccc2o1)NC1CCCc2ccccc21 (configuration not stated) showed an inhibition of 0%.
With CN(C)S(=O)(=O)Nc1ccccc1C(N)=O the inhibition was 0%.
